Out of some 2,400 compounds screened, about 1,400 (58%) were called active.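 The calls were made as follows: active = inhibition of 30% or more at any tested dose; inconclusive = primary hits over the limit that were never retested; inactive = the rest.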 So high a share suggests a set chosen from earlier hits. This is one part of the list.

The assay is described as follows: ADP Hunter readout inhibition without MgcRacGAP – biochemical, coupled enzyme counter-screen, artefact control for MgcRacGAP inhibitor project, dose response (AID 624351).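 Also: signal is the ADP detection kit reading of free GDP without any GAP enzyme.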 Particulars: fluorescence, no MgcRacGAP; series mostly up to 80 µM. A general note: A counterscreen serves to expose hits that act by an unwanted route or on another target.
`O=C1CCCCC/C1=N/Nc1ccc(OCc2ccccc2)cc1`: the IC50 entry was “inactive”.

As to `CCOCCCNC(=S)N1CCN(Cc2ccc3c(c2)OCO3)CC1`, the IC50 result is “inactive”.

As to `COc1ccc(NC2CCCN(C(=O)c3ccc(C)c(N4CCNC4=O)c3)C2)cc1` (centres undefined), the IC50 result was “inactive”.

As for `CN1CCN(/N=C/c2nc(-c3ccc(Cl)cc3)n3ccccc23)CC1`, the IC50 was 41.9 µM (active).

With `COc1cc(C=NNC(=O)c2ccccc2-n2cccc2)ccc1O`, the IC50 is 36.4 µM (active).

With `CN(C)CCO/N=C(\c1ccc(Br)cc1)c1cccnc1`, the IC50 entry was “inactive”.

Regarding `CC1(C)CC[C@]2(C(=O)n3ccnc3)CC[C@]3(C)[C@H](C(=O)C=C4[C@@]5(C)C=C(C#N)C(=O)C(C)(C)[C@@H]5CC[C@]43C)[C@@H]2C1`, the IC50 result is “inactive”.

`CN1CCCN(Cc2ccccc2C(F)(F)F)CC1`: the IC50 entry is “inactive”.

As for `COc1cc(/C=N/NC(=O)c2cc(C)oc2C)ccc1O`, the IC50 is 49.8 µM (active).

`Cc1cc(Cl)cc2sc(=S)[nH]c12`: the IC50 is 81.5 µM (active).

Take `COc1cc(/C=N/NC(=O)CCN2CCCCC2)ccc1O`: the IC50 is 34.3 µM (active).

Turning to `COc1cc(/C=N\NC(=O)C2CC3C=CC2C3)ccc1O` (centres undefined), the IC50 is 23.9 µM (active).

`CCN(CC)CCNc1ccc(C)c2sc3ccc(O)cc3c(=O)c12`: the IC50 was 33.2 µM (active).

For the compound `CCN1/C(=C/c2ccc3cc(C)ccc3[n+]2CC)Sc2ccccc21`, the IC50 entry is “inactive”.

For `CCOc1ccccc1/C=c1\sc2ncnn2c1=O`, the IC50 entry is “inactive”.

On to `COc1ccc2nc(/N=C(\N)NC(=O)N3c4ccccc4Sc4ccccc43)nc(C)c2c1`, for which the IC50 result is “inactive”.

`COc1cc(CN2CCC(C(=O)N3CCN(c4ccccc4F)CC3)CC2)ccc1O`: the IC50 result was “inactive”.

For `CCc1cc(/C(Cc2csc(C)n2)=N/O)c(O)cc1O`, the IC50 is 33.2 µM (active).

Take `CCN(c1ccccc1)S(=O)(=O)c1ccc(N2CCN(c3ccc(O)cc3)CC2)nc1`: the IC50 was 53.5 µM (active).

For the compound `CCS(=O)(=O)C1=NN2C(=N)/C(=C\c3ccc(SCc4ccco4)o3)C(=O)N=C2S1`, the IC50 entry was “inactive”.

With `CCCC(=O)NC(=S)Nc1cccc2c(O)cccc12`, the concentration for half-maximal inhibition (IC50) is 46.4 µM (active).

In the case of `Cc1ccc(C(C)C)c(OCCCCN2CCNCC2)c1`, the IC50 result was “inactive”.

For `Clc1cc(Br)ccc1OCCOCCN1CCCC1`, the IC50 result was “inactive”.

Regarding `COc1ccc(NCC(O)COc2ccc(C(C)(C)C)cc2)cc1` (centres undefined), the IC50 result was “inactive”.

Turning to `COc1cc(/C=N/NC(=O)CC(=O)NC2CCCCC2)ccc1O`, the IC50 was 55.1 µM (active).

Take `O=C(Nc1ccc(O)cc1)c1cc2ccccc2c(=O)s1`: the IC50 is 30.1 µM (active).

For `O=C(/C=C\c1ccco1)c1ccc(NC(=O)c2ccco2)cc1`, the IC50 result was “inactive”.

`Cc1c(Cl)cccc1Nc1n[nH]c(=S)s1`: the IC50 was 78.7 µM (active).

As for `Cc1cccc2sc(NNC(=O)c3cc(=O)c4ccccc4o3)nc12`, the IC50 was 64.9 µM (active).

Regarding `Cc1cc(C)c2nc(C)cc(N/N=C/c3ccc(O)cc3)c2c1`, the IC50 is 32.9 µM (active).

As for `COc1cc(/C=N/NC(=O)c2c(-c3ccccc3)noc2C)ccc1O`, the IC50 is 50.7 µM (active).

`CCOc1cc(/C=N/NC(=O)c2ccc(NC(=O)C3CC3)cc2)ccc1O`: the IC50 is 83.2 µM (active).

With `O=C1/C(=C\c2ccc(O)cc2)SC(=S)N1/N=C/c1ccc(O)cc1`, the IC50 is 72.7 µM (active).

On to `COc1cccc(CN2CCN(Cc3cc(OC)c(OC)cc3[N+](=O)[O-])CC2)c1`, for which the IC50 entry was “inactive”.

On to `COc1cc(/C=N/NC(=O)c2ccccc2NS(=O)(=O)c2cccs2)ccc1O`, for which the IC50 is 79 µM (active).

With `COc1cc(N2C(=O)C=CC2=O)ccc1N1C(=O)C=CC1=O`, the IC50 result was “inactive”.

Consider `O=C(O)c1cc(N2C(=O)C=CC2=O)cc(N2C(=O)C=CC2=O)c1`, for which the IC50 entry was “inactive”.

As to `Cc1ccn2c(NC3CCCC3)c(-c3ccncc3)nc2c1`, the IC50 is 49 µM (active).

Regarding `CC(NCc1ccc(S(N)(=O)=O)cc1)C(=O)N1c2ccccc2CC1C` (centres undefined), the IC50 result was “inactive”.

As for `O=C1c2cccc(NCCNCCO)c2C(=O)c2cccc(NCCNCCO)c21`, the IC50 entry was “inactive”.

For the compound `COc1ccc(-n2cccc2/C=C/[N+](=O)[O-])cc1`, the IC50 result was “inactive”.

For `Cc1ccc(NC(=O)CN2CCN(C)CC2)cc1Br`, the IC50 result is “inactive”.

In the case of `COC(=O)c1[nH]c2ccc(C)cc2c1NC(=O)Oc1ccccc1`, the IC50 entry was “inactive”.

As for `CCN1CCN(CC(O)COC(c2ccccc2)c2ccccc2C)CC1` (centres undefined), the IC50 result was “inactive”.

`CCOc1ccc(CN2CCN(S(=O)(=O)c3ccc(NC(C)=O)cc3)CC2)cc1`: the IC50 entry was “inactive”.

`COc1ccc(NCCC#N)cc1`: the half-maximal inhibitory concentration (IC50) is 82.2 µM (active).

Take `c1cc2c(cc1NC1CCCCCC1)OCO2`: the IC50 is 45.1 µM (active).

As to `COc1ccc(N2CCC(CNC(=S)Nc3cccc(C)c3)C2)cc1` (centres undefined), the IC50 is 72.2 µM (active).

Turning to `O=C(c1ccccc1F)N1CCN(Cc2ccc3c(c2)OCO3)CC1`, the IC50 result is “inactive”.

For `Nc1ccc(N2CCN(c3ccccc3)CC2)c(F)c1`, the IC50 is 37.9 µM (active).

Take `Nc1ccc(N(c2ccccc2)c2ccc(N)cc2)cc1`: the IC50 is 9.3 µM (active).

In the case of `Cn1c(N/N=C/c2c[nH]c3ccccc23)nc2ccccc21`, the concentration for half-maximal inhibition (IC50) was 40.6 µM (active).

Regarding `CCOc1cc(/C=N/N2CCN(Cc3ccccc3)CC2)ccc1O`, the IC50 is 78.5 µM (active).

On to `CCOc1cc(/C=C2/NC(=O)N(Cc3ccccc3F)C2=O)ccc1O`, for which the IC50 is 50 µM (active).

As for `CC(=O)N1CCN(c2ccc(NCc3ccco3)cc2)CC1`, the IC50 is 13.1 µM (active).

In the case of `COc1cc(/C=C2\SC(N)=NC2=O)cc(Cl)c1O`, the IC50 was 45.7 µM (active).

Regarding `COCCCNC1=C(C#N)C(=O)NC(c2cccs2)S1` (centres undefined), the IC50 entry was “inactive”.

Consider `CCOC(=O)c1sc2nc(CSc3ccccc3)nc(N3CCCN(C)CC3)c2c1C`, for which the IC50 entry was “inactive”.

With `CN=c1scc(C)n1/N=C/c1cc(Br)c(O)c(Br)c1`, the IC50 was 69.6 µM (active).

As to `COc1ccc(N2CCC(CNC(=O)Nc3ccc(C)c(C)c3)C2)cc1` (centres undefined), the IC50 entry is “inactive”.

Take `COc1ccc(O)c(/C=N/NC(=O)c2c(C)nnn2-c2nonc2N)c1`: the IC50 result was “inactive”.

`CN(C)S(=O)(=O)c1cc(NC(=O)CNCCN2CCOCC2)ccc1Cl`: the IC50 entry is “inactive”.

In the case of `S=c1[nH]c2ccccc2n2c(=S)[nH]nc12`, the IC50 is 51.8 µM (active).

Turning to `Cc1nc2ccccc2nc1N/N=C/c1ccc(O)cc1`, the IC50 is 30.5 µM (active).

As usually defined, the IC50 is the concentration that gives 50% inhibition.

Values taken from PubChem BioAssay AID624351 (Southern Research Specialized Biocontainment Screening …, 2012).
